According to PubChem BioAssay (NCI):
Compounds without any hit were thinned out: in the full panel of roughly 83,000, 20% have a hit.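 Treatment: one concentration, 48 hours, 96-well format. Scoring: percent growth, with anything below 10 considered active.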 A number with no mark means an inactive call. Activity calls are given as the source filed them.

Assays:
Assay in all cases: NCI-60 one-dose screen, 48 h (100 = growth as untreated, 0 = no growth, -100 = all killed)
Settings in all cases: 10 µM
HT29 colon = system: HT29 colon
SNB-75 CNS = system: SNB-75 CNS
SNB-19 CNS = system: SNB-19 CNS
U251 CNS = system: U251 CNS
PC-3 prostate = system: PC-3 prostate
SK-MEL-5 melanoma = system: SK-MEL-5 melanoma
UACC-62 melanoma = system: UACC-62 melanoma
LOX IMVI melanoma = system: LOX IMVI melanoma
SK-MEL-2 melanoma = system: SK-MEL-2 melanoma
EKVX NSCLC = system: EKVX NSCLC
SN12C renal = system: SN12C renal
UO-31 renal = system: UO-31 renal
TK-10 renal = system: TK-10 renal
ACHN renal = system: ACHN renal
CAKI-1 renal = system: CAKI-1 renal
A498 renal = system: A498 renal
CCRF-CEM leukemia = system: CCRF-CEM leukemia
MOLT-4 leukemia = system: MOLT-4 leukemia
SR leukemia = system: SR leukemia
SK-MEL-28 melanoma = system: SK-MEL-28 melanoma

Row | Structure (SMILES) | growth (HT29 colon) | growth (SNB-75 CNS) | growth (SNB-19 CNS) | growth (U251 CNS) | growth (PC-3 prostate) | growth (SK-MEL-5 melanoma) | growth (UACC-62 melanoma) | growth (LOX IMVI melanoma) | growth (SK-MEL-2 melanoma) | growth (EKVX NSCLC) | growth (SN12C renal) | growth (UO-31 renal) | growth (TK-10 renal) | growth (ACHN renal) | growth (CAKI-1 renal) | growth (A498 renal) | growth (CCRF-CEM leukemia) | growth (MOLT-4 leukemia) | growth (SR leukemia) | growth (SK-MEL-28 melanoma)
1 | c1ccc([C@H]2CN3CCSC3=N2)cc1 | 101% | -20.8% (active) | 110% | 107% | 98.9% | 103% | 99% | 102% | 105% | 98.3% | 109% | 88.2% | 112% | 107% | 93.6% | 85% | 99.1% | 98.5% | 103% | 
2 | O=C(CCCCCCC(=O)Nc1cccnc1)NO | 13.2% | -13.5% (active) | 68.1% | 42.2% | 26.3% | 15.3% | 25.3% | 62.4% | 28.8% | 96.7% | 71.2% | 30.3% | 41% | 65.7% | 46.6% | 42.9% | 2% (active) | 16.9% | 28.6% | 
3 | CN(C)c1ccc(/C=C/C=N/NC(=O)c2cc(O)c(O)c(O)c2)cc1 | 111% | 81.3% | 79.9% | 59.7% | 85.8% | 92.9% | 107% | 91.4% |  |  | 105% | 65.9% | 101% | 76.8% | 93.4% | 88.1% | 16.1% | 48% | 32.9% | 108%
4 | COc1ccc(N2C(=O)C3c4[nH]c5ccc(OCc6ccccc6)cc5c4C4CCC(C(C)C)CC4C3C2=O)cc1 (stereo not drawn) | 89.3% | 31.3% | 104% | 18.8% | 88.3% | 99.5% | 94.2% | 90.1% | 101% | 115% | 103% | 91.7% | 116% | 3.44% (active) | 94% | 105% | 71.9% | 30.8% | 64.6% | 
5 | C/C(=N\Nc1nc2ccccc2s1)c1ccncn1 | 25.1% | 61.8% | 51.1% | 33.6% | 27.3% | 31.4% | 41.7% | 31.5% | 63% | 22.7% | 46.7% | 19.8% | 50.6% | 12.6% | 29.9% | 63.3% | 5.95% (active) | 2.87% (active) | 17.8% | 
6 | O=C1NC(=O)c2ncccc21 | 108% | 98% | 107% | 106% | 107% | 95.1% | 112% | 101% |  |  | 105% | 104% |  | 110% | 96.4% | 110% | 99.1% | 106% | 111% | 110%
7 | CC(C)C[C@H](NC(=O)[C@H](Cc1cccc2ccccc12)NS(=O)(=O)c1cccc2cccnc12)B(O)O | -56.6% (active) | -51.9% (active) | 8.26% (active) | -52.9% (active) | -23.2% (active) | -85.8% (active) | -50.9% (active) | -78.7% (active) | -41.2% (active) | 6.76% (active) | 8.75% (active) | -80.2% (active) | -60.2% (active) | -3.75% (active) | -20.7% (active) | -36.4% (active) | -18.8% (active) | 1.17% (active) | 2.44% (active) | 
8 | CN(C)C(=S)N/N=C\C=N/NC(=S)N(C)C | 13.5% | 64% | 90.3% | 42.8% | -18.4% (active) | 64.8% | 73.2% | 43.9% | 85% |  | 88.4% | 31.7% | 96.5% | 80% | 74.1% | 89% | 22.6% | 10% | 35.4% | 
